The values below come from PubChem BioAssay AID488890 (Southern Research Specialized Biocontainment Screening …, 2010).

In all, about 320,000 compounds went through this assay and about 1,300 (0.41%) were called active. Roughly 3% stayed inconclusive and do not appear here. No rule for the calls is given here. These entries were drawn from the full list. Results with a measured potency or affinity are listed apart. Peptide text beside a SMILES is read from it. * marks the point of attachment. Boc = CC(C)(C)OC(=O)*; OtBu = CC(C)(C)O*

This test is described as follows: growth inhibition of non-replicating M. tuberculosis (AID 488890).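 Also: plate controls were DMSO cells for no effect and high antibiotic wells for full effect.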 Particulars: Mycobacterium tuberculosis non-replicating, at 25 µM, stronger effect = higher value.
Turning to `N#CCP(=S)(c1ccccc1)c1ccccc1`, the inhibition amounted to 24.1%.
The result for `CCCNC(=O)C(Cc1ccccc1)NC(=O)c1ccc(-c2ccccc2)cc1` (stereo not drawn) reads 4%; that for `COc1ccc(CN(CC2CCC(C(=O)O)CC2)C(=S)Nc2cc(Cl)ccc2OC)cc1` (stereo not drawn), 2.05%; that for `CC(NC(=O)C(CC(=O)OC(C)(C)C)NC(=O)OC(C)(C)C)C(N)=O` (stereo not drawn) (Boc-Asp(OtBu)-Ala-NH2; configuration not given here), -0.24%.
On to `Cc1onc(-c2ccc(Cl)cc2Cl)c1-c1csc(COc2ccccc2)n1`, for which the inhibition is -7.56%.
For the compound `Cc1onc(C(=O)NN)c1-c1csc(COc2ccc(Cl)cc2)n1`, the inhibition is 13.2%.
The result for `CCOC(=O)c1ccccc1-c1csc(N)n1` reads 6.53%.
As for `CC(=O)c1csc(COc2ccc(Cl)cc2)n1`, the inhibition was found to be 38.9%.
The figure for `Nc1nonc1-c1noc(COc2ccccc2Cl)n1` is 5.72%; for `CCOC(=O)c1csc(NC(=O)c2ccc(OCC)cc2)n1` it is 19.8%.
With `CCn1cc(C(=O)NCC2CCCO2)c(=O)c2cc(S(=O)(=O)N3CCCCCC3)ccc21` (stereo not drawn), the inhibition was 4.04%.
For the compound `COc1ccccc1C(=O)Nc1c2c(nn1-c1cccc(C)c1C)CS(=O)(=O)C2`, the inhibition is 2.28%.
As for `CC(C)c1ccc(NC2CCCN(C(=O)c3ccc(Cn4cnnn4)cc3)C2)cc1` (stereo not drawn), the inhibition was 10.9%.
The result for `CS(=O)(=O)N1CCCC(C(=O)Nc2ccc(F)c(F)c2)C1` (stereo not drawn) reads -12.2%; that for `Nn1c(SCC(=O)Nc2ccc3c(c2)OCCO3)nncc1=O`, -11.2%.
As to `Cc1ccc(N/C=C/C(=O)C(C)(C)C)c(O)c1`, the inhibition stood at 6.34%.
With `CCOc1ccccc1N/C=C/C(=O)C(C)(C)C`, the inhibition was 0.25%.
The figure for `NC(=O)c1ccccc1N/C=C/C(=O)c1ccco1` is -0.65%.
The figure for `Cc1ccc(N/C=C/C(=O)c2ccco2)c(O)c1` is 12.5%; for `C=C(C)COc1ccc(-c2[nH]ncc2Oc2ccc(OC)cc2)c(O)c1` it is -5.21%; for `COc1ccc(C(c2c(N)[nH]c(=S)[nH]c2=O)c2c(N)[nH]c(=S)[nH]c2=O)cc1` it is -18.4%.
`COc1ccc(-c2nc(CCl)cs2)cc1`: the inhibition is 7.52%.
The figure for `COc1ccc(-c2csc(-c3ccc(O)cc3)n2)cc1` is 40%; for `O=C(CSc1c2c(nc3cc(Cl)ccc13)CCCC2)NCCCN1CCOCC1` it is 50%.
The figure for `Cc1[nH]c(=S)c(C#N)c2c1CCCC2` is 16.1%.
The result for `COc1ccc(CNc2nc3nc(C)c(Cl)c(=O)n3[nH]2)cc1` reads 28.1%.
For the compound `CC(OC(=O)c1cc(S(=O)(=O)N2CCOCC2)ccc1Br)C(=O)N1CCOCC1` (stereo not drawn), the inhibition was found to be 6.34%.
The result for `CCC1Oc2ccccc2N(CC(=O)NCCCN2CCCCC2CC)C1=O` (stereo not drawn) reads 1.4%; that for `NS(=O)(=O)c1ccc(NC2=CC(=O)C(=O)c3ccccc32)cc1`, 36.2%; that for `CC(=O)Nc1ccc(NC2=CC(=O)c3ccccc3C2=O)cc1`, -2.89%.
`O=C1C=C(Nc2ccccc2)C(=O)c2ccccc21`: the inhibition was found to be 56.9%.
Take `CCOC(=O)c1ccc(NC(=O)C(C)N2C(=O)c3ccccc3C2=O)cc1` (stereo not drawn): the inhibition is -8.22%.
The figure for `CCOC(=O)c1ccc(NC2c3ccccc3C(=O)N2c2ccccn2)cc1` (stereo not drawn) is -6.64%.
Regarding `CCOC(=O)c1ccccc1NC1OC(=O)c2ccccc21` (stereo not drawn), the inhibition was -8.12%.
As to `CCOC(=O)c1c(C)[nH]c(C(=O)COC(=O)Cn2cc(C(F)(F)F)ccc2=O)c1C`, the inhibition came out at 2.63%.
The result for `CCCc1nnc(NC(=O)CCC(=O)Nc2ccc(F)cc2)s1` reads -5.14%; that for `CCN(C(=O)c1ccc(Cl)c(S(=O)(=O)Nc2c(C)n(C)n(-c3ccccc3)c2=O)c1)c1ccccc1`, 5.47%.
The figure for `CCN(CC)C(=O)Cn1cc(C(=O)C(=O)N2CCCc3ccccc32)c2ccccc21` is 16.8%.
The result for `Cc1cc(/C=C2\NC(=O)NC2=O)c(C)n1-c1cccnc1` reads -6.79%.
Turning to `S=C(Nc1ccccc1)N1CCC(Cc2ccccc2)CC1`, the inhibition is 5.68%.
On to `O=C(N/N=C/c1cc(Br)ccc1O)c1cccc(N2CCCC2=O)c1`, for which the inhibition was determined as 54.7%.
The figure for `COc1ccc(O)c(/C=N/NC(=O)c2cccc(N3CCCC3=O)c2)c1` is 5.55%; for `CCC1(CC)C(=O)N(C)C(=O)NC1=NC` it is -9.72%.
The result for `O=C(N/N=C\c1cc2c(cc1[N+](=O)[O-])OCO2)c1cccs1` reads 16.5%; that for `O=[N+]([O-])c1ccc(O)c(/C=N\N=C2c3ccccc3-c3ccccc32)c1`, 72.8%; that for `O=[N+]([O-])c1cccc(/C=N\N=C2c3ccccc3-c3ccccc32)c1O`, 22%.
The result for `CN(C)/N=C/c1cc([N+](=O)[O-])ccc1O` reads -5.98%; that for `O=[N+]([O-])c1cccc(C=Nc2cccc3ccccc23)c1O`, 55.1%; that for `O=C(N/N=C/c1ccccc1[N+](=O)[O-])c1cccs1`, 55.4%.
On to `c1ccc(CN2CCNCC2)nc1`, for which the inhibition was -22.1%.
The result for `CCOc1ncccc1C(=O)OCC(=O)N1CCN(S(=O)(=O)c2ccccc2)CC1` reads -4.22%.
The figure for `CCOc1ccc(/C=N/OCC(=O)NCc2ccc3c(c2)OCO3)cc1OC` is 13%; for `CCNC(=O)CSc1nnc(-c2cccs2)o1` it is 61.4%.
As for `Cc1ccc(S(=O)(=O)Nc2ccnc3ccccc23)cc1`, the inhibition is -9.89%.
`Cc1ccc(S(=O)(=O)Nc2cccc3ncccc23)cc1`: the inhibition was 15.3%.
The figure for `O=C(NNC1OC(CO)C(O)C(O)C1O)c1cccnc1` (stereo not drawn) is -18.5%; for `CCOC(=O)c1c(-n2cnnn2)sc2c1CCCC2` it is 0.53%.
The result for `CCCS(=O)(=O)c1nc(S(=O)(=O)c2ccc(Cl)cc2)c(N2CCC(O)CC2)s1` reads 9.91%; that for `CCn1c(-c2ccccc2)ccc(C#N)c1=O`, -0.3%.
In the case of `CC(C)OC(=O)Cn1cc(C#N)c2ccccc21`, the inhibition was 17%.
The figure for `CCc1cccc2c(C#N)cn(CC(=O)N3CCOCC3)c12` is -9.31%; for `CCc1cccc2c(C#N)cn(CC(=O)NCCOC)c12` it is 2.34%; for `CCOC(=O)Cn1c(-c2ccccc2)cc(SC)c(C#N)c1=O` it is 37.8%.
Consider `COC(=O)Cn1cc(C#N)c2ccccc21`, for which the inhibition came to 51.2%.
The result for `Cc1cc(Cl)ccc1OCC(=O)Nc1cccnc1` reads 41%; that for `C[C@]12C(=O)N(c3ccccc3)C(=O)N1[C@H]1c3ccccc3OC[C@@H]1[C@H]2c1ccccc1`, 79%; that for `Cn1c2ccccc2c2cc(/C=N/NC(=O)c3cc(O)cc(O)c3)ccc21`, -7.45%.
As to `O=C(O)c1ccc(NS(=O)(=O)/C=C/c2ccccc2)cc1`, the inhibition was -4.07%.
Regarding `O=C(O)c1cccc(NS(=O)(=O)/C=C/c2ccccc2)c1`, the inhibition was -0.77%.
The result for `CC(=O)Nc1ccc(NC(=S)NC(=O)C2CCCC2)cc1` reads 30.2%.
The figure for `O=C(Nc1ccc(F)cc1)C1CCCCC1` is 42.2%; for `OCC1(CCOc2ccccc2)CCN(Cc2ccc3c(c2)OCCO3)CC1` it is 14.7%; for `COC(=O)C(NC(C)=O)(Nc1nc2ccc(S(C)(=O)=O)cc2s1)C(F)(F)F` (stereo not drawn) it is -2.55%.
The result for `COc1ccc(C(CCNCc2ccc(OC)c(OC)c2)c2ccc(F)cc2)cc1` (stereo not drawn) reads 76.8%; that for `COc1ccccc1C(CCNCc1ccccc1)c1ccc(OC(C)C)cc1` (stereo not drawn), 68.5%.
With `O=C(O)c1cc2c(N3CCC(Cc4ccccc4)CC3)ncnc2s1`, the inhibition came out at 11.8%.
For `c1ccc2c(Cn3ccnc3)cccc2c1`, the inhibition is -22.3%.
The result for `CN(C)C1=NC[C@H](Cc2ccccc2)N1CCCC1CCCC1` reads 77%; that for `NC1=NC[C@H](Cc2ccccc2)N1CC1CCCCC1`, 17%.
The figure for `NC1=NC[C@H](Cc2ccc(O)cc2)N1CCc1cccc(F)c1` is 1.77%.
`CC(C)C[C@H]1CN=C(Nc2ccccc2)N1CCC1CCCC1`: the inhibition amounted to 65.2%.
The result for `CC(C)C[C@H]1CN=C(Nc2ccccc2)N1CCC1CCCCC1` reads 25.8%; that for `NC1=NC[C@@H](Cc2ccc(O)cc2)N1CCc1cccc2ccccc12`, 64.2%.
The result for `CCC(=O)N1CCc2cc(S(=O)(=O)N3CCN(c4cc(C)ccc4C)CC3)ccc21` reads -5.69%.
On to `COc1ccc(-c2cn3nc(C)c(C)nc3n2)cc1OC`, for which the inhibition is -17%.
The result for `Cc1nnc(Sc2c(-c3ccccc3)c3ccc(Cl)cc3[nH]c2=O)s1` reads 31.4%.
The result for `COc1ccc(C(=O)Nc2nnc(C3=COCCO3)o2)cc1OC` reads -10.9%; that for `COc1cc(C(=O)Nc2nnc(C3=COCCO3)o2)cc(OC)c1OC`, -6.31%; that for `CN(C)c1ccc(C(=O)Nc2nnc(C3=COCCO3)o2)cc1`, -3.42%.
As for `CC(=O)Nc1nnc(C2=COCCO2)o1`, the inhibition was 3.17%.
On to `CS(=O)(=O)c1cccc(C(=O)Nc2nnc(C3=COCCO3)o2)c1`, for which the inhibition was determined as 22.2%.
Consider `O=C(Nc1nnc(C2=COCCO2)o1)c1ccc(S(=O)(=O)N2CCCC2)cc1`, for which the inhibition was found to be 6.48%.
With `O=C(O)CN1C(=O)c2cccc3c(Br)ccc1c23`, the inhibition turned out to be 2.53%.
For `CCOC(=O)Cn1nnnc1CN(CCc1ccccc1)Cc1cc2cc(CC)ccc2[nH]c1=O`, the inhibition is -14.2%.
For `COc1ccc(Nc2nc3cc(C)ccc3cc2C#N)c(OC)c1`, the inhibition was -16.1%.
As for `Cc1cc(NC(=O)Cn2nnc3sc4c(c3c2=O)CCCC4)no1`, the inhibition turned out to be 9.47%.
Regarding `CCCn1c(C(C)NC(=O)c2ccccc2)n[nH]c1=S` (stereo not drawn), the inhibition worked out at 13.1%.
Regarding `COc1cccc(-c2ccc(NC(=O)C3CCCN(Cc4nccn4C)C3)cc2)c1` (stereo not drawn), the inhibition is 58%.
The figure for `O=C(Nc1cc(Cl)ccc1-n1cncn1)c1cc(F)c(F)c(F)c1F` is 14%; for `COc1cc(/C=C2\SC(=O)N(CC(=O)Nc3ccc(C)cc3)C2=O)cc(Cl)c1OCC(=O)O` it is 12.1%.
The result for `O=C(CCNC(=O)c1ccc([N+](=O)[O-])cc1)NCc1cccs1` reads -8.88%; that for `O=C(NCCNC(=O)c1ccc(Br)o1)c1ccc(Br)o1`, -3.49%; that for `O=C(NCCCCc1ccccc1)c1ccc(Br)o1`, 45.4%.
With `O=C(NCC1CCCCC1)c1cccc([N+](=O)[O-])c1`, the inhibition came to 69.2%.
The result for `Cc1ccc(CC(=O)NCCCc2ccccc2)cc1` reads 21.6%; that for `CCCCNC(=O)Cc1ccc(Br)cc1`, 74%; that for `O=C(NCc1cccs1)c1ccccc1`, 64.8%.
For `O=C(NCC1CCN(C(=O)c2ccc([N+](=O)[O-])cc2)CC1)c1ccc([N+](=O)[O-])cc1`, the inhibition amounted to 4.24%.
The figure for `C=CCC[C@@H](Cc1ccc(F)cc1)C(=O)OC[C@@H](Cc1c[nH]c2ccccc12)NC(=O)[C@H](CC=C)CC(=O)N[C@H](CO)Cc1ccccc1` is -0.91%.
Turning to `CCCCOc1ccc(C(=O)OCC(=O)c2c(N)n(C)c(=O)n(C)c2=O)cc1`, the inhibition came out at 27.4%.
As to `O=C(NCCCn1ccnc1)c1cccc(Br)c1`, the inhibition was -17.6%.
In the case of `COCC(=O)Nc1nc2n(n1)C(c1ccccc1Cl)CC(c1ccc(OC)cc1)N2` (stereo not drawn), the inhibition turned out to be 24.1%.
The result for `COC(=O)c1ccc(CS(=O)(=O)c2ccccc2C)o1` reads 2.59%.

By inhibition is commonly meant the relative decrease from the control value, in per cent.
